Test results reported in PubChem BioAssay (NCI).
Where “and” joins values, the source holds several entries; their conditions need not be identical. Equal entries are not always repeated. About 83,000 compounds went through this panel and 20% of them were active in at least one assay; those are over-represented in the sample as a whole.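 The test compound was applied at a single concentration to cells in 96-well plates for 48 hours, and percent growth was recorded.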 A number with no mark means an inactive call. Calls of active or inactive are those of the source. How the source made its calls: active means growth percent below 10; inactive means the rest.

Experiments:
Assay in all cases: NCI-60 one-dose screen, 48 h (100 = growth as untreated, 0 = no growth, -100 = all killed)
RPMI-8226 leukemia = details: 10 µM
OVCAR-8 ovarian = details: 10 µM
OVCAR-5 ovarian = details: 10 µM
OVCAR-4 ovarian = details: 10 µM
SK-OV-3 ovarian = details: 10 µM
IGROV1 ovarian = details: 10 µM
OVCAR-3 ovarian = details: 10 µM
HS 578T breast = details: 10 µM
NCI/ADR-RES ovarian = details: 10 µM
T-47D breast = details: 10 µM
BT-549 breast = details: 10 µM
MDA-MB-435 melanoma = details: 10 µM
SW-620 colon = details: 10 µM
MCF7 breast = system: MCF7 breast
HCT-116 colon = details: 10 µM
HCC-2998 colon = details: 10 µM
KM12 colon = details: 10 µM

Row | Compound | growth (RPMI-8226 leukemia) | growth (OVCAR-8 ovarian) | growth (OVCAR-5 ovarian) | growth (OVCAR-4 ovarian) | growth (SK-OV-3 ovarian) | growth (IGROV1 ovarian) | growth (OVCAR-3 ovarian) | growth (HS 578T breast) | growth (NCI/ADR-RES ovarian) | growth (T-47D breast) | growth (BT-549 breast) | growth (MDA-MB-435 melanoma) | growth (SW-620 colon) | growth (MCF7 breast; 10 µM) | growth (HCT-116 colon) | growth (HCC-2998 colon) | growth (KM12 colon) | growth (MCF7 breast; 25 µM)
1 | N#C/C(=C/N1C(=O)/C(=C/c2ccc([N+](=O)[O-])cc2)SC1=S)c1nc2ccccc2s1 | 67.4% | 88.4% | 90.3% | 104% | 82.4% | 69.8% | 82.2% | 90.4% | 92.3% | 53.6% | 84% | 99% | 87.8% | 60.7% | 85.9% | 92.6% | 89.7% | 
2 | Cn1c2nc3ccccc3c-2nc2ccccc21 | 94.9% and 96.8% | 93% and 88.6% | 103% and 86.9% | 89.5% and 80.5% | 91.2% and 90.8% | 79.8% and 61.6% | 99.2% and 93.3% | 83.4% and 87.5% | 99.3% and 93.6% | 78.9% and 72% | 90.5% and 92.6% | 109% and 125% | 79% and 90% | 77.3% and 67.5% | 92.7% and 80.9% | 118% and 102% | 92.4% and 83.5% | 
3 | Cn1ncc2cc3c(Nc4ccc(Cl)cc4)cccc3nc21 | 79% | 89.8% | 109% | 88.2% | 94.7% | 95.8% | 94.1% | 89% | 89.1% | 77.2% | 97.4% | 100% | 97.5% | 86.8% | 85.6% | 110% | 90.8% | 
4 | Cc1c(-c2ccccc2)[nH]c2ccccc12 | 88.3% | 105% | 99% | 96.7% |  | 103% | 105% | 102% | 105% | 92.4% |  | 111% | 99.3% | 79.7% | 113% | 102% | 103% | 
5 | CC1CCC2(C(=O)O)CCC3(C)C(=CCC4C5(C)CC(O)C(O)C(C)(CO)C5C(O)CC43C)C2C1C (stereo not given) | 128% |  | 188% | 114% | 103% | 92.8% | 118% |  | 99.4% | 97% | 114% | 110% | 107% | 96.9% | 103% |  | 104% | 
6 | CCC(=O)Oc1ccc(/C=N/NC(N)=S)nc1 | 50.3% | 23.5% | 108% | 56.2% | 78% | 45% | 57.3% | 117% | 25.1% | 35.7% | 51.2% | 54.9% | 49.5% | 22.5% | 42% |  | 60.5% | 
7 | COc1cc(N)ccc1Nc1c2ccccc2nc2ccccc12 |  | 66.1% | 110% | 5.09% (active) | 93.9% | 60.8% | 80.6% | 102% | 92.7% | 92.3% | 90% | 87.9% | 4.74% (active) | 12.5% | -88.5% (active) | 94.8% | 36.2% | 
8 | Cc1cc(O)c2c(c1O)C(=O)C13C(=C2O)C(=O)C2C(O)C1C1C(O)C3C(=O)C3=C(O)c4c(O)cc(C)c(O)c4C(=O)C321 (stereo not given) | -4.03% (active) |  | -50.6% (active) | 27.8% | -13.1% (active) | 10.3% | -39.1% (active) | -55.2% (active) | -17% (active) | -1.74% (active) | -53.3% (active) | -14.7% (active) | 8.3% (active) | 4.59% (active) | 2.8% (active) | -43.6% (active) | -53.3% (active) | 
9 | CO[C@@]12[C@H](COC(N)=O)C3=C(C(=O)C(C)=C(N)C3=O)N1C[C@@H]1N[C@@H]12 |  |  |  |  |  |  |  |  |  |  |  |  |  |  |  |  |  | -17.6% (active) and -61.3% (active)
10 | C=C1N(C)c2ccc(Cl)cc2C1(C)C | -13.2% (active) | 67.9% | 82.9% | 60.7% | 82% |  | 42.9% | 49.8% | 95.8% | 33.7% | 66.9% | 77.1% | 57.4% | 89% | 17.2% | 68.7% | 40.2% | 
